Source: PubChem BioAssay (Broad Institute)
IDE exosite inh: insulin-degrading enzyme (human) exo-site inhibition; P14735; purified IDE, FL-6b probe fluorescence polarization; stronger effect = lower value; z-score at 20 µM; actives 6.3% (n = 17,000); AID 1259349;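 active means z-score of -3 or lower, meaning strong loss of probe binding signal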;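 further: His-tagged human IDE residues 42-1019 made in E. coli with 30 nM FL-6b probe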
Target sequence (P14735 42-1019 limits assumed): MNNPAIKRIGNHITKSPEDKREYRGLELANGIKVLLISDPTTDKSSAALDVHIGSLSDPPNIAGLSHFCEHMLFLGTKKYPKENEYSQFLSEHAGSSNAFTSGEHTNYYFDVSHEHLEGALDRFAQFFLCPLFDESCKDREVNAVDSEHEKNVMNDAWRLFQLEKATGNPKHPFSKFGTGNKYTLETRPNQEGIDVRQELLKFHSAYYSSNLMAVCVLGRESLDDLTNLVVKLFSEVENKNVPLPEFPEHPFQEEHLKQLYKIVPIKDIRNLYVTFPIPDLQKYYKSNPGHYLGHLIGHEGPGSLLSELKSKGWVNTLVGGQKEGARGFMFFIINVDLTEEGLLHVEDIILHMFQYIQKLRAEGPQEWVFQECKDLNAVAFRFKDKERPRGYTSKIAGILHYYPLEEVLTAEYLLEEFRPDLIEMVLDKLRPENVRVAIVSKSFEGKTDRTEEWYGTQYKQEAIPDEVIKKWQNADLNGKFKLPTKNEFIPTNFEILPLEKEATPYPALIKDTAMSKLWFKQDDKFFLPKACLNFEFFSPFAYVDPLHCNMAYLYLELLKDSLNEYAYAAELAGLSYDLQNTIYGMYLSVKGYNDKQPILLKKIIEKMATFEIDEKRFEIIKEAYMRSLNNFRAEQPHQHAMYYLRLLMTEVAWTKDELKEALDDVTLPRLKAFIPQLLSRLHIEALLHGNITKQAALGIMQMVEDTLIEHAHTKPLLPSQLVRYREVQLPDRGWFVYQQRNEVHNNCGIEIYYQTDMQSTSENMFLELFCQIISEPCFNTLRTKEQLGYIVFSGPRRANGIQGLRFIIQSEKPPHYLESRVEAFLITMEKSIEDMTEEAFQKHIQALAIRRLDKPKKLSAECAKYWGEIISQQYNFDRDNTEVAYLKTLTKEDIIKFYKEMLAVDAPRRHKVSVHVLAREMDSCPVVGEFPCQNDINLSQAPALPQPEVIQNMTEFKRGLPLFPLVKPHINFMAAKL
The depositor's hits bear a star. Only a selection was taken, and hits are over-represented in it overall.

SMILES | IDE exosite inh
Cn1cnc(S(=O)(=O)N2CCCCN3[C@H](C2)[C@H](c2ccc(C4=CCCCC4)cc2)[C@@H]3CO)c1 | 0.24
COCC(=O)N1CCCCN2[C@H](C1)[C@@H](c1ccc(C#Cc3cccnc3)cc1)[C@@H]2CO | -0.14
CO[C@H]1CN(C)C(=O)c2cc(NC(=O)NC(C)C)ccc2OC[C@@H](C)N(C(=O)CN(C)C)C[C@H]1C | -1.2
N#C[C@@H]1[C@@H](c2ccc(C3=CCCC3)cc2)[C@@H](CO)N1C(=O)NC1CCCCC1 | 0.51
O=C(Cc1ccccn1)N1CC(=O)N2[C@H](CO)[C@@H](c3ccc(-c4ccc(F)cc4)cc3)[C@@H]2C1 | 2.1
CN1C(=O)c2cc(NC(=O)Cc3cccs3)ccc2OC[C@H]2O[C@H](CC(=O)NCCCN3CCOCC3)CC[C@H]21 | 0.68
O=C(c1ccc(F)cc1)N1C[C@@H]2N[C@H](C1)C2c1ccc(-c2cccnc2)cc1 (some centres not stated) | -0.19
CO[C@@H](CN(C)Cc1cc(F)ccc1F)[C@H](C)CN([C@H](C)CO)S(=O)(=O)c1ccc(C)cc1 | 1
C(=C\c1ccc(C2[C@@H]3CN(Cc4ccc5c(c4)OCO5)C[C@H]2N3)cc1)/c1ccccc1 (some centres not stated) | 0.17
COc1ccc(-c2ccc([C@H]3[C@H](C#N)N[C@H]3CO)cc2)cc1 | 0.57
COCC(=O)N1CC(=O)N2[C@H](CO)[C@@H](c3ccc(Br)cc3)[C@@H]2C1 | 0.27
O=C(C1CCC1)N1CC(=O)N2[C@H](CO)[C@@H](c3ccc(-c4ccccc4F)cc3)[C@H]2C1 | 2.4
COCC(=O)N1CCC2(CC1)CN(S(C)(=O)=O)[C@H](CO)c1[nH]c3cc(OC)ccc3c12 | -0.81
N#C[C@H]1N[C@H](CO)[C@@H]1c1ccc(-c2ccccc2F)cc1 | -4.4*
COc1ccccc1S(=O)(=O)N1C[C@@H]2N[C@H](C1)C2c1ccc(-c2ccc(F)cc2)cc1 (some centres not stated) | 3
CN(C)CC#Cc1ccc([C@@H]2[C@@H](CO)N3C(=O)CN(C(=O)CN(C)C)C[C@H]23)cc1 | -0.1
O=C(C1CCOCC1)N1C[C@@H]2N[C@H](C1)C2c1ccc(-c2cncnc2)cc1 (some centres not stated) | 3.1
CC(=O)NC[C@H]1[C@@H](c2ccc(-c3ccccc3F)cc2)[C@@H](CO)N1CCC(F)(F)F | -0.4
CCCNC(=O)N1CC(=O)N2[C@H](C1)[C@@H](c1ccc(C#CCC3CCCC3)cc1)[C@@H]2CO | 0.6
COc1ccccc1C#Cc1ccc([C@H]2[C@H](CO)N3CCCCN(S(C)(=O)=O)C[C@@H]23)cc1 | -8.1*
CCCC#Cc1ccc([C@H]2[C@@H](CO)N(C(C)=O)[C@@H]2CNC(=O)C2CCC2)cc1 | 2.9
O=C(c1ccc(F)cc1)N1CCCCN2[C@H](CO)[C@H](c3ccc(C#CC4(O)CCCC4)cc3)[C@H]2C1 | -3.2*
COc1cccc(C#Cc2ccc([C@H]3[C@H](C#N)N(C(=O)C4CCC4)[C@H]3CO)cc2)c1 | 0.00055
CCCNC(=O)N1CC(=O)N2[C@@H](CO)[C@H](c3ccc(C#Cc4ccccc4)cc3)[C@@H]2C1 | -11*
Cc1ccc(-c2ccc([C@@H]3[C@H](CO)N4CCCCN(C(=O)c5ccncc5)C[C@@H]34)cc2)cc1 | -1.2
SMILES | IDE exosite inh
CC(C)CC#Cc1ccc([C@@H]2[C@@H](CO)N3C(=O)CN(C(=O)CN4CCOCC4)C[C@H]23)cc1 | 5.5
COc1ccc(-c2ccc([C@@H]3[C@H]4CN(C(=O)Cc5ccccn5)CC(=O)N4[C@H]3CO)cc2)cc1 | -0.28
O=C(c1cccnc1)N1CCCCN2[C@H](CO)[C@@H](c3ccc(C#Cc4cccnc4)cc3)[C@@H]2C1 | -0.3
O=C(Nc1ccccc1F)N1CC(=O)N2[C@@H](CO)[C@H](c3ccc(C#Cc4ccccc4)cc3)[C@@H]2C1 | -8.9*
CO[C@@H]1CC[C@@H]2CCOc3ccc(C#N)cc3C(=O)N(C)C[C@@H](c3ccccc3)CC(=O)N(C)C[C@@H]1O2 | 0.78
O=C(c1ccncc1)N1CC(=O)N2[C@H](CO)[C@@H](c3ccc(-c4ccccc4F)cc3)[C@@H]2C1 | -1.9
CN1CCCCN2[C@H](C1)[C@@H](c1ccc(C#Cc3ccccc3F)cc1)[C@@H]2CO | -3.4*
O=C(c1ccc(F)cc1)N1CCCCN2[C@@H](CO)[C@@H](c3ccc(C#CC4(O)CCCC4)cc3)[C@@H]2C1 | 1.8
O=C(c1ccccc1)N1CC(=O)N2[C@@H](CO)[C@H](c3ccc(C#Cc4ccccc4)cc3)[C@@H]2C1 | -3.8*
COc1ccc(CN2[C@@H](CO)[C@@H]3c4ccccc4N(C(=O)NC(C)C)C[C@@H]32)cc1 | 0.42
O=C(CC1CC1)N1CC(=O)N2[C@H](CO)[C@H](c3ccc(C#Cc4ccc(F)cc4)cc3)[C@H]2C1 | 0.74
CCCNC(=O)N1CC(=O)N2[C@H](C1)[C@H](c1ccc(C#Cc3ccc(F)cc3)cc1)[C@@H]2CO | 2.6
COc1ccc(-c2ccc([C@@H]3[C@@H](C#N)N(C(=O)C4CCCC4)[C@H]3CO)cc2)cc1 | 0.9
Cc1ccccc1-c1ccc(C2[C@@H]3CN(S(=O)(=O)c4cn(C)cn4)C[C@H]2N3)cc1 (some centres not stated) | -5.3*
